# According to PMC5540273 (PLoS ONE, 2017):
# Like-named read-outs stand apart in the source and are kept apart here.
# Experiments:
# [1] = test system: STK16; conditions: concentration: 1 μM, replicates: in singlicate; n = 1
# [2] = test system: STK33; conditions: concentration: 1 μM, replicates: in singlicate; n = 1
# [3] = test system: STK35; conditions: concentration: 1 μM, replicates: in singlicate; n = 1
# [4] = test system: STK36; conditions: concentration: 1 μM, replicates: in singlicate; n = 1
# [5] = test system: STK39; conditions: concentration: 1 μM, replicates: in singlicate; n = 1
# [6] = test system: SYK; conditions: concentration: 1 μM, replicates: in singlicate; n = 1
# [7] = test system: SgK110; conditions: concentration: 1 μM, replicates: in singlicate; n = 1
# [8] = test system: T1, TAK1; conditions: concentration: 1 μM, replicates: in singlicate; n = 1
# T1 construct: gene MAP3K7
# [9] = test system: TAOK1; conditions: concentration: 1 μM, replicates: in singlicate; n = 1
# [10] = test system: TAOK2; conditions: concentration: 1 μM, replicates: in singlicate; n = 1
# [11] = test system: TAOK3; conditions: concentration: 1 μM, replicates: in singlicate; n = 1
# [12] = test system: TBK1; conditions: concentration: 1 μM, replicates: in singlicate; n = 1
# [13] = test system: TEC; conditions: concentration: 1 μM, replicates: in singlicate; n = 1
# [14] = test system: TESK1; conditions: concentration: 1 μM, replicates: in singlicate; n = 1
# [15] = test system: TGFBR1; conditions: n = 1
# [16] = test system: TGFBR2; conditions: concentration: 1 μM, replicates: in singlicate; n = 1
# [17] = test system: TIE1; conditions: concentration: 1 μM, replicates: in singlicate; n = 1
# [18] = test system: T2, TIE2; conditions: concentration: 1 μM, replicates: in singlicate; n = 1
# T2 construct: gene TEK
# [19] = test system: TLK1; conditions: concentration: 1 μM, replicates: in singlicate; n = 1
# [20] = test system: TLK2; conditions: concentration: 1 μM, replicates: in singlicate; n = 1
# [21] = concentration: 1 μM, replicates: in singlicate
# 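Also: KINOMEscan kinase panel screen.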
structure (smiles),measurement,setting,value
Cc1c(Cn2ccn3c(=O)cc(N4CCOCC4)nc23)cccc1C(F)(F)F [GSK2289044],%Inh,[1],13%
same,%Inh,[2],0%
same,%Inh,[3],0%
same,%Inh,[4],19%
same,%Inh,[5],13%
same,%Inh,[6],15%
same,%Inh,[7],0%
same,%Inh,[8],0%
same,%Inh,[9],0%
same,%Inh,[10],0%
same,%Inh,[11],0%
same,%Inh,[12],7%
same,%Inh,[13],0%
same,%Inh,[14],17%
same,%Inh,[15]; [21],0%
same,%Inh,[16],0%
same,%Inh,[17],10%
same,%Inh,[18],0%
same,%Inh,[19],0%
same,%Inh,[20],0%
Cc1cccc(-c2nc(Nc3ccncc3)c3ccccc3n2)n1 [GW855857],%Inh,[1],7%
same,%Inh,[2],2%
same,%Inh,[3],0%
same,%Inh,[4],5%
same,%Inh,[5],0%
same,%Inh,[6],14%
same,%Inh,[7],0%
same,%Inh,[8],0%
same,%Inh,[9],0%
same,%Inh,[10],17%
same,%Inh,[11],0%
same,%Inh,[12],41%
same,%Inh,[13],10%
same,%Inh,[14],14%
same,%Inh,[16],95.7%
same,%Inh,[17],20%
same,%Inh,[18],27%
same,%Inh,[19],0%
same,%Inh,[20],0%
Cc1ccc(-c2cc(-c3c[nH]nc3-c3ccccn3)ccn2)cc1 [GW684088],%Inh,[1],28%
same,%Inh,[2],0%
same,%Inh,[3],0%
same,%Inh,[4],23%
same,%Inh,[5],0%
same,%Inh,[6],21%
same,%Inh,[7],2%
same,%Inh,[8],15%
same,%Inh,[9],0%
same,%Inh,[10],0%
same,%Inh,[11],0%
same,%Inh,[12],26%
same,%Inh,[13],0%
same,%Inh,[14],0%
same,%Inh,[15]; 1 µM,89%
same,%Inh,[16],77%
same,%Inh,[17],0%
same,%Inh,[18],13%
same,%Inh,[19],24%
same,%Inh,[20],10%
Fc1cccc(COc2nnc(-c3ccc4c(c3)CCO4)o2)c1,%Inh,[1],7%
same,%Inh,[2],2%
same,%Inh,[3],4%
same,%Inh,[4],7%
same,%Inh,[5],0%
same,%Inh,[6],0%
same,%Inh,[7],0%
same,%Inh,[8],7%
same,%Inh,[9],0%
same,%Inh,[10],0%
same,%Inh,[11],0%
same,%Inh,[12],0%
same,%Inh,[13],33%
same,%Inh,[14],0%
same,%Inh,[15]; [21],10%
same,%Inh,[16],0%
same,%Inh,[17],7%
same,%Inh,[18],0%
same,%Inh,[19],25%
same,%Inh,[20],0%
Cc1cccc(-c2cc(Nc3ccncc3)c3ccccc3n2)n1 [GSK223675],%Inh,[1],19%
same,%Inh,[2],0%
same,%Inh,[3],0%
same,%Inh,[4],0%
same,%Inh,[5],0%
same,%Inh,[6],2%
same,%Inh,[7],0%
same,%Inh,[8],0%
same,%Inh,[9],0%
same,%Inh,[10],0%
same,%Inh,[11],0%
same,%Inh,[12],28%
same,%Inh,[13],0%
same,%Inh,[14],63%
same,%Inh,[16],0%
same,%Inh,[17],0%
same,%Inh,[18],0%
same,%Inh,[19],21%
same,%Inh,[20],0%
COC(=O)c1c(-c2ccccc2)c2cc(C(=O)O)ccc2c(=O)n1Cc1ccccc1,%Inh,[1],22%
same,%Inh,[2],0%
same,%Inh,[3],0%
same,%Inh,[4],5%
same,%Inh,[5],0%
same,%Inh,[6],0%
same,%Inh,[7],14%
same,%Inh,[8],0%
same,%Inh,[9],14%
same,%Inh,[10],20%
same,%Inh,[11],0%
same,%Inh,[12],6%
same,%Inh,[13],0%
same,%Inh,[14],0%
same,%Inh,[15]; [21],21%
same,%Inh,[16],8%
same,%Inh,[17],0%
same,%Inh,[18],18%
same,%Inh,[19],10%
same,%Inh,[20],0%
